For three compounds, outcome and AC50 results are on record in PubChem BioAssay (EPA / NIEHS).

Activity calls are given as the source filed them. Rule for the calls: active = hit-call score of the fitted dose curve at least 0.9, where 1 is the maximum; inactive = score below 0.9.

Holding throughout (details): mRNA level, 48 h; actives raise or lower the signal
Read-out in test [1]: adenosine kinase (ADK) gene, ADK (gene 132)
The experiment in a line: LTEA_HepaRG_ADK: Life Technologies and Expression Analysis (LTEA) Assay for adenosine kinase (ADK) gene using HepaRG (AID 2283471). In outline: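 Read-out is ADK transcript level measured by qRT-PCR and normalised to three housekeeping genes. Cells are human HepaRG, dosed for 48 h at up to 100 uM in 0.5% DMSO. Gain or loss of signal is fitted against DMSO controls.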

Read-out in test [2]: Alpha-fetoprotein (AFP) gene, AFP (gene 174)
The experiment in a line: LTEA_HepaRG_AFP: Life Technologies and Expression Analysis (LTEA) Assay for Alpha-fetoprotein (AFP) gene using HepaRG (AID 2283472). Put shortly:
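AFP transcript measured by TaqMan qRT-PCR with three housekeeping genes for normalization, after 48 h chemical treatment of HepaRG cells (top 100 uM, half-log steps, 0.5% DMSO). Gain or loss fitted against vehicle.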

Read-out in a further test: BCL2L11 (gene 10018)
The experiment in a line: LTEA_HepaRG_BCL2L11: Life Technologies and Expression Analysis (LTEA) Assay for Bcl-2 (BCL2L11) gene using HepaRG (AID 2283473). In outline: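 Differentiated human HepaRG cells were exposed 48 h in serum-free induction medium to eight half-log concentrations up to 100 uM in 0.5% DMSO, in duplicate. BCL2L11 mRNA was quantified by TaqMan qRT-PCR, normalized to ACTB, GAPDH and POLR2A; induction or repression fitted versus DMSO.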

Read-out in test [3]: Apolipoprotein A-V (APOA5) gene, APOA5 (gene 116519)
The test is described as follows: LTEA_HepaRG_APOA5: Life Technologies and Expression Analysis (LTEA) Assay for Apolipoprotein A-V (APOA5) gene using HepaRG (AID 2283474). Put shortly: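 Differentiated HepaRG cells in serum-free induction medium, exposed 48 h in duplicate to eight half-log concentrations topping at 100 uM (0.5% DMSO). APOA5 mRNA by Fluidigm TaqMan qRT-PCR, normalized to ACTB, GAPDH and POLR2A; bidirectional fit versus DMSO.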

Read-out in test [4]: Apoptosis regulator Bcl-2 (Homo sapiens) (UniProt P10415)
The experiment in a line: LTEA_HepaRG_BCL2: Life Technologies and Expression Analysis (LTEA) Assay for Bcl-2 gene using HepaRG (AID 2283475). In outline:
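qRT-PCR of BCL2 transcript, normalized to three housekeeping genes (ACTB, GAPDH, POLR2A), after 48 h chemical exposure of HepaRG cells; concentrations top 100 uM with half-log dilutions, 0.5% DMSO vehicle, duplicates; changes up or down fitted relative to vehicle.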

Read-out in test [5]: Bcl-2 (BID) gene, BID (gene 637)
The experiment in a line: LTEA_HepaRG_BID: Life Technologies and Expression Analysis (LTEA) Assay for Bcl-2 (BID) gene using HepaRG (AID 2283476). In outline:
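Duplicate 48 h treatments of HepaRG cells in serum-free induction medium spanned 100 uM downward in half-log steps, 0.5% DMSO. Transcript change quantified by qRT-PCR against three housekeeping genes, fitted up or down versus DMSO.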

Read-out in another test: Caspase-3 (Homo sapiens) (UniProt P42574)
The test is described as follows: LTEA_HepaRG_CASP3: Life Technologies and Expression Analysis (LTEA) Assay for cysteine-aspartic acid protease (CASP3) using HepaRG (AID 2283477). Put shortly:
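Differentiated HepaRG cells, plated 48 h, were treated in duplicate in serum-free induction medium for 48 h with eight half-log concentrations up to 100 uM in 0.5% DMSO. CASP3 mRNA measured by qRT-PCR, normalized to ACTB, GAPDH, POLR2A.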

Read-out in test [6]: Cytochrome P450 (CYP24A1), CYP24A1 (gene 1591)
The experiment in a line: LTEA_HepaRG_CYP24A1: Life Technologies and Expression Analysis (LTEA) Assay for Cytochrome P450 (CYP24A1) using HepaRG (AID 2283478). Put shortly:
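HepaRG cells plated 48 h, then exposed in duplicate in serum-free induction medium for 48 h to 8-point half-log series from 100 uM in 0.5% DMSO. CYP24A1 mRNA by Fluidigm qRT-PCR, normalized to ACTB, GAPDH, POLR2A; bidirectional fit versus DMSO.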

Read-out in test [7]: Cytochrome P450 (CYP1A2), CYP1A2 (gene 1544)
The experiment in a line: LTEA_HepaRG_CYP1A2: Life Technologies and Expression Analysis (LTEA) Assay for Cytochrome P450 (CYP1A2) using HepaRG (AID 2283479). In outline: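 Differentiated human HepaRG cells in serum-free induction medium exposed 48 hours in duplicate to 8 half-log concentrations from 100 uM, 0.5% DMSO. CYP1A2 mRNA quantified by qRT-PCR, normalized to ACTB, GAPDH and POLR2A; bidirectional fitting versus DMSO.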

Read-out in test [8]: cysteine-aspartic acid protease (CASP8), CASP8 (gene 841)
The experiment in a line: LTEA_HepaRG_CASP8: Life Technologies and Expression Analysis (LTEA) Assay for cysteine-aspartic acid protease (CASP8) using HepaRG (AID 2283480). In outline:
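qRT-PCR readout of CASP8 mRNA, normalized to three housekeeping genes, after 48 h chemical exposure of HepaRG cells; 8-point half-log series, top 100 uM, 0.5% DMSO vehicle. Bidirectional curve fitting against DMSO baseline.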

Read-out in test [9]: Cytochrome P450 (CYP2B6), CYP2B6 (gene 1555)
The experiment in a line: LTEA_HepaRG_CYP2B6: Life Technologies and Expression Analysis (LTEA) Assay for Cytochrome P450 (CYP2B6) using HepaRG (AID 2283481). In outline: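 Differentiated human HepaRG cells in serum-free induction medium, dosed in duplicate for 48 h over 8 half-log concentrations topping at 100 uM (0.5% DMSO). CYP2B6 mRNA measured by TaqMan qRT-PCR, normalized to ACTB, GAPDH, POLR2A; bidirectional fit versus DMSO.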

Read-out in test [10]: Cytochrome P450 2C19 (Homo sapiens) (UniProt P33261)
The experiment in a line: LTEA_HepaRG_CYP2C19: Life Technologies and Expression Analysis (LTEA) Assay for CYP2C19 using HepaRG (AID 2283482). Put shortly:
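Differentiated HepaRG cells in serum-free induction medium exposed 48 h in duplicate, 8 concentrations from 100 uM by half-log steps in 0.5% DMSO. CYP2C19 mRNA measured by TaqMan qRT-PCR, normalized to ACTB, GAPDH, POLR2A. Bidirectional fit versus DMSO.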

Read-out in another test: CYP2C8 (gene 1558)
The test is described as follows: LTEA_HepaRG_CYP2C8: Life Technologies and Expression Analysis (LTEA) Assay for CYP2C8 using HepaRG (AID 2283483). Put shortly:
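HepaRG (human liver line), 48 h chemical exposure, 8-pt half-log series from 100 uM, 0.5% DMSO vehicle. Readout: CYP2C8 transcript by qRT-PCR, housekeeping-normalized. Bidirectional fit vs DMSO baseline.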

Read-out in a further test: CYP2C9 (gene 1559)
The test is described as follows: LTEA_HepaRG_CYP2C9: Life Technologies and Expression Analysis (LTEA) Assay for CYP2C9 using HepaRG (AID 2283484). In outline: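 HepaRG, 48 h dosing, 8-pt half-log series, top 100 uM, 0.5% DMSO vehicle. Read-out: CYP2C9 transcript by TaqMan qRT-PCR, housekeeping-normalized (ACTB/GAPDH/POLR2A). Gain or loss fitted vs DMSO baseline.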

Read-out in the next test: CYP2E1 (gene 1571)
The test is described as follows: LTEA_HepaRG_CYP2E1: Life Technologies and Expression Analysis (LTEA) Assay for CYP2E1 using HepaRG (AID 2283485). In outline: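 CYP2E1 transcript measured by Fluidigm qRT-PCR against three housekeeping genes in human HepaRG cells treated 48 h (top 100 uM, half-log steps, 0.5% DMSO vehicle). Gain or loss fitted relative to DMSO baseline.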

Read-out in the next test: CYP4A11 (gene 1579)
The experiment in a line: LTEA_HepaRG_CYP4A11: Life Technologies and Expression Analysis (LTEA) Assay for CYP4A11 using HepaRG (AID 2283486). Put shortly: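 Differentiated HepaRG cells, 48 h after plating, exposed in duplicate for 48 h to 8 half-log concentrations up to 100 uM in 0.5% DMSO in serum-free induction medium. CYP4A11 mRNA measured by TaqMan qRT-PCR, normalized to ACTB, GAPDH and POLR2A.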

Read-out in test [11]: Cytochrome P450 3A4 (Homo sapiens) (UniProt P08684)
The test is described as follows: LTEA_HepaRG_CYP3A4: Life Technologies and Expression Analysis (LTEA) Assay for CYP3A4 using HepaRG (AID 2283487). In outline:
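HepaRG, 48 h exposure, 8-pt CRC from 100 uM (half-log), 0.5% DMSO, duplicates; serum-free induction medium. Readout: CYP3A4 mRNA, qRT-PCR, ACTB/GAPDH/POLR2A normalization. Bidirectional fit vs DMSO.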

Read-out in test [12]: DNA damage-inducible transcript 3 (DDIT3), DDIT3 (gene 1649)
The test is described as follows: LTEA_HepaRG_DDIT3: Life Technologies and Expression Analysis (LTEA) Assay for DNA damage-inducible transcript 3 (DDIT3) using HepaRG (AID 2283488). Put shortly:
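DDIT3 transcript was quantified by qRT-PCR with ACTB/GAPDH/POLR2A normalization after 48 h chemical treatment of differentiated HepaRG cells in 0.5% DMSO. Dosing was eight-point, half-log, top 100 uM, duplicate wells. Curves fitted bidirectionally versus DMSO.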

Read-out in test [13]: Pro-epidermal growth factor (Homo sapiens) (UniProt P01133)
The test is described as follows: LTEA_HepaRG_EGF: Life Technologies and Expression Analysis (LTEA) Assay for Epidermal growth factor (EGF) using HepaRG (AID 2283489). In outline: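 HepaRG cells (~100,000/well, 48 h pre-culture) exposed in duplicate for 48 h in serum-free induction medium to 8 half-log concentrations up to 100 uM in 0.5% DMSO. EGF mRNA by qRT-PCR, normalized to ACTB/GAPDH/POLR2A; bidirectional fit versus DMSO.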

Read-out in test [14]: Early growth response protein 1 (EGR1) transcription factor, EGR1 (gene 1958)
The test is described as follows: LTEA_HepaRG_EGR1: Life Technologies and Expression Analysis (LTEA) Assay for Early growth response protein 1 (EGR1) transcription factor using HepaRG (AID 2283490). Put shortly: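 HepaRG, 48 h exposure, 8-pt half-log series from 100 uM, 0.5% DMSO vehicle; EGR1 transcript by TaqMan qRT-PCR (Fluidigm array), housekeeping-normalized; bidirectional fit relative to DMSO baseline.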

Sequence of Cytochrome P450 3A4 (Homo sapiens) (P08684 whole entry, looked up): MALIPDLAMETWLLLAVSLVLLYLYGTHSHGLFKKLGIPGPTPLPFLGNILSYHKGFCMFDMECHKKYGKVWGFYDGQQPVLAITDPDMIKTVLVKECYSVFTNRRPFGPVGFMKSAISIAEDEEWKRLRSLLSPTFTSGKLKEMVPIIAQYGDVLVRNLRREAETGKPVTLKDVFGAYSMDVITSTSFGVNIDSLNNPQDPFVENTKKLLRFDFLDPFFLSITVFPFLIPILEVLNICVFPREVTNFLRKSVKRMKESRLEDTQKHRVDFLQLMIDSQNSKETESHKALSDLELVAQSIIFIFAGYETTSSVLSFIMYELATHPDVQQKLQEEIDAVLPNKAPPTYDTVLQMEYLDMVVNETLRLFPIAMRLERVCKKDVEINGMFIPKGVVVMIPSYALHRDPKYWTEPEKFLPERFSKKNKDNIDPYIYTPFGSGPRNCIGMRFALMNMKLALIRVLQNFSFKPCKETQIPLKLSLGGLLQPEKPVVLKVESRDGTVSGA
Sequence of Apoptosis regulator Bcl-2 (Homo sapiens) (P10415 whole entry, looked up): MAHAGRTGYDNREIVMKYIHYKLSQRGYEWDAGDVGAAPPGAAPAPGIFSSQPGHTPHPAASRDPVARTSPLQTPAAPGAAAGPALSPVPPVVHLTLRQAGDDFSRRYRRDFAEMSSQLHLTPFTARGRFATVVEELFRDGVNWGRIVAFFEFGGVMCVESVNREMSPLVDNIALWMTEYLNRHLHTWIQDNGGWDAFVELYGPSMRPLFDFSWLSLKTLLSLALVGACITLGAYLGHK
Sequence of Caspase-3 (Homo sapiens) (P42574 whole entry, looked up): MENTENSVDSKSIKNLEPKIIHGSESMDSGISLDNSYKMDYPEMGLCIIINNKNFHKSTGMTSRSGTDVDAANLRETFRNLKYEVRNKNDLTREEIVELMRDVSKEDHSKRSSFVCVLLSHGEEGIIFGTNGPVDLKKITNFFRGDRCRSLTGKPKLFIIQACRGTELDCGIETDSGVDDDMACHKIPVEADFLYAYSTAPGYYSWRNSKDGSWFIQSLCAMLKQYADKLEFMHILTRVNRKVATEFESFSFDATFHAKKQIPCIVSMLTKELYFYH
Sequence of Cytochrome P450 2C19 (Homo sapiens) (P33261 whole entry, looked up): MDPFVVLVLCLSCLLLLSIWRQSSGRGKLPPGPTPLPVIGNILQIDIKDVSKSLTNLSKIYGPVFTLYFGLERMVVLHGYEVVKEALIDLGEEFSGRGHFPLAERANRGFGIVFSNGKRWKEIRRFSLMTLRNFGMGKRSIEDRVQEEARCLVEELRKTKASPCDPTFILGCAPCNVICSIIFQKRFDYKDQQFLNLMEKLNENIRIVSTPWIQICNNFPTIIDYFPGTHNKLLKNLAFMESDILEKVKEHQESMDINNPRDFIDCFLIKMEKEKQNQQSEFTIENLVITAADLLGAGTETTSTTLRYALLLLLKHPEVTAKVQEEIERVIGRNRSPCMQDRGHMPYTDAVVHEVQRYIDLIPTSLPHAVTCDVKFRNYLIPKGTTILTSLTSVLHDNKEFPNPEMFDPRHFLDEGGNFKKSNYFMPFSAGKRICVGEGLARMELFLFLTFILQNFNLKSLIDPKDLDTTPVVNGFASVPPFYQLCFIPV

In the case of `CCCCC(CC)COC(=O)CCCCC(=O)OCc1ccccc1` (stereo not given), the compound was classed as inactive (in [1]; in [2]; with BCL2L11 (gene 10018); in test [3]; in test [4]; in [5]). In addition, the result (with Caspase-3 (Homo sapiens); in [6]; in test [7]; in test [8]; in test [9]; in test [10]) was inactive. Further, the outcome (with CYP2C8 (gene 1558); with CYP2C9 (gene 1559); with CYP2E1 (gene 1571); in the test with CYP4A11 (gene 1579); in test [11]; in [12]) was inactive. In addition, the outcome in [13] and in test [14] was inactive.
As for `O=c1c(-c2ccc(O)cc2)coc2cc(O)ccc12`, the compound was called inactive (in [1]; in test [2]; in the test with BCL2L11 (gene 10018); in test [3]; in [4]; in test [5]). Further, the compound was called inactive (with Caspase-3 (Homo sapiens); in [6]; in test [7]; in test [8]; in test [9]; in [10]). For the same compound, the compound was classed as inactive (with CYP2C8 (gene 1558); in the test with CYP2C9 (gene 1559); in the test with CYP2E1 (gene 1571); with CYP4A11 (gene 1579); in test [11]; in test [12]). Moreover, the compound was classed as inactive in test [13] and in test [14].
As a reminder, the AC50 is the concentration giving half of the maximal activity seen. Take `CCc1nn(C2CCCCC2)c2cc(C3(C#N)CCC(C(=O)O)CC3)ccc12` (stereo not given): the compound was classed as inactive (in [1]; in [5]; in the test with Caspase-3 (Homo sapiens); in test [6]; in test [8]). Moreover, the half-maximal activity concentration (AC50) is 64 µM (active) in test [2]; 8.54 µM (active) with BCL2L11 (gene 10018); 77.4 µM (active) in test [3]; 74.3 µM (active) in test [4]; 91 µM (active) in test [7]; 82.8 µM (active) in [9]. For the same compound, the AC50 was 63.3 µM (active) in test [10]; 79.8 µM (active) in the test with CYP2C8 (gene 1558); 63.4 µM (active) with CYP2C9 (gene 1559); 60.6 µM (active) with CYP2E1 (gene 1571); 50.6 µM (active) with CYP4A11 (gene 1579); 82.2 µM (active) in test [11]. Further, the results for the AC50 in test [12], in test [13] and in test [14] were 77.5 µM (active), 50 µM (active) and 12.1 µM (active), respectively.
